The campaign covered roughly 75,000 compounds. About 5,700 (7.6%) were called active. Another 7% or so got no clear call; they are omitted. Shown is part of a subset that was picked to be rich in actives. Where a call stands in place of a potency, no number is given. Values without a mark were called inactive. Calls follow the shape of the dose curve; as a rule, active = well fitted inhibition curve with a large enough effect; inconclusive = small, poorly fitted or top-dose-only effect; inactive = no such curve, though single readings can be large or run the other way.
Molecular target: 3-hydroxyacyl-CoA dehydrogenase type-2 (Homo sapiens) (UniProt Q99714)
Experiment: qHTS Assay for Inhibitors of HSD17B4, hydroxysteroid (17-beta) dehydrogenase 4;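 also: the protocol describes HADH2 (HSD17B10) and not the HSD17B4 of the title; nearly all actives have a fitted effect of over 70% in size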
Settings: recombinant HSD17B10, NADH fluorescence kinetic; series mostly up to 57.1 µM
In short: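 Enzyme plus compound, 15 min room temperature; substrate mix added (NAD+ 1 mM, beta-hydroxybutyryl-CoA 90 uM final); plates read kinetically for NADH fluorescence. HADH2 was His-tagged, E. coli-derived, 20 nM.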
Potency is read from the fitted curve at half-maximal effect.

SMILES | Potency | activity change, negative = inhibition
CC1(C)OC2CO[C@]3(COS(N)(=O)=O)OC(C)(C)OC3C2O1 (stereo partly drawn) | inactive | –
CCc1c(C)sc(NC(=O)OC)c1C(=O)N1CCOCC1 | inactive | –
COc1ccccc1-c1nnc(SCC(=O)Nc2ccccc2)o1 | inactive | –
CCc1ccc(Nc2ncc3c(n2)CC(c2ccco2)CC3=O)cc1 (stereo not drawn) | 20 µM (active) | –
Oc1cc(O)c2c(c1)OC(c1ccc(O)c(O)c1)C(O)C2 (stereo not drawn) | inactive | –
Cc1c(C(=O)OCC(=O)N(CCC#N)c2ccccc2)oc2c1ccc1ccccc12 | 31.6 µM (active) | –
COCCNc1nc(-n2nc(C)cc2C)nc2sc3c(c12)CCCC3 | 25.1 µM (active) | –
CCOC(=O)CCCNC(=O)CN1C(=O)NC(CCc2ccccc2)C1=O (stereo not drawn) | inactive | –
FC(F)(F)c1cc(-c2cccs2)nc(NCc2ccco2)n1 | 31.6 µM (active) | –
COC(=O)C1=C(C)N(C)C(C)=C(C(=O)OC)C1c1cccc(Br)c1 | inactive | –
COc1ccc2[nH]c3ccc(OC)cc3c2c1 | 25.1 µM (active) | –
C=CCn1c(N)c(C(=O)OCC(C)C)c2nc3ccccc3nc21 | 31.6 µM (active) | –
NC[C@@H]1O[C@H](O[C@@H]2[C@H](O[C@@H]3O[C@H](CO)[C@@H](COC[C@H]4O[C@@H](CN)[C@@H](O)[C@@H](O)[C@@H]4N)[C@@H]3O)[C@@H](O)[C@@H](N)C[C@H]2N)[C@@H](N)[C@H](O)[C@@H]1O | inactive | –
CCCC(=O)Nc1cc(OCC)c(NC(=O)NC2CCCCC2)cc1OCC | inactive | –
O=C(Cn1cc2c(n1)CCCCC2)NCCN1CCOCC1 | inactive | –
CCOc1ccc(S(=O)(=O)n2ccnc2)c2ccccc12 | inactive | –
O=C(Nc1nc(-c2ccc3c(c2)OCO3)cs1)c1ccncc1 | inactive | –
COc1ccccc1-n1c(CNC(=O)c2ccccc2)nnc1SCC(=O)Nc1nnc(C)s1 | inactive | –
Cc1cccc(Br)c1 | inactive | –
COc1ccc(Br)cc1S(=O)(=O)N1CCN=C1C | inactive | –
CCN1CCCC1CNc1ncnc2c1[nH]c1ccc(F)cc12 (stereo not drawn) | 31.6 µM (active) | –
O=c1c(-c2ccccc2)coc2c(CN3CCOCC3)c(O)ccc12 | 31.6 µM (active) | –
O=c1[nH]nc(Cc2ccccn2)c2ccccc12 | inactive | –
C/C(O)=C\c1nc(=O)c2c(C)cc(C)nc2n1-c1ccccc1 | inactive | –
COCc1cc(C)nc(Nc2cc(C)ccc2C)c1C#N | inactive | –
CCOC(=O)c1cn(CC(=O)Nc2ccc(C(C)C)cc2)nn1 | inactive | –
CCN1C(=O)C(C(=O)NC(C)c2ccccc2)C2CC1(C)Oc1ccccc12 (stereo not drawn) | inactive | –

SMILES | Potency | activity change, negative = inhibition
O=C(c1ccc2c(c1)OCCO2)C1CCN(S(=O)(=O)c2cccc(F)c2)CC1 | inactive | –
C=CCSc1nc2c(c(=O)[nH]1)C(C(C)C)C(C#N)=C(N)O2 (stereo not drawn) | inactive | –
O=C(Nc1ncc2c(n1)CC(c1ccco1)CC2=O)c1ccc(Cl)cc1 (stereo not drawn) | inactive | –
COc1ccc(CN(C(=O)c2cccs2)c2nccs2)cc1OC | inactive | –
COC(=O)[C@@H]1CC[C@H](C)[C@@H](c2ccc(C)cc2)N1C(=O)c1ccc(/C=N\OC[C@@H](O)COCc2ccco2)cc1 | – | -1.91% [at 11.4 µM]
O=C(COC(=O)c1ccc(Oc2ccccc2)cc1)Nc1nnc(-c2ccccc2)o1 | inactive | –
CN1CCCC1CCO[C@@](C)(c1ccccc1)c1ccc(Cl)cc1 (stereo partly drawn) | inactive | –
C=CCn1c(COc2cccc3cccnc23)nnc1SCC(=O)OC | 31.6 µM (active) | –
c1ccc2cc(OCCN3CCCC3)ccc2c1 | inactive | –
Cc1ccc(C)c(S(=O)(=O)n2cnc3ccccc32)c1 | inactive | –
O=c1ccc2cc(S(=O)(=O)N3CCN(c4ccccc4)CC3)ccc2o1 | inactive | –
Cc1nc2cnc(N3CCN(C)CC3)nc2n(C[C@H]2CCCO2)c1=O | 31.6 µM (active) | –
COc1c(F)c(F)c(-c2csc(N)n2)c(F)c1F | inactive | –
CC1(C)CC(=O)NC=C(c2ccccc2)C1 | inactive | –
COc1ccc(N(Cc2cc3cc(OC)ccc3[nH]c2=O)S(C)(=O)=O)cc1 | inactive | –
OCCN1CCN(CC/C=C2\c3ccccc3Sc3ccc(C(F)(F)F)cc32)CC1 | inactive | –
COc1ccc(OC)c2[nH]c(=O)c(CCNC(=O)C(C)(C)C)cc12 | inactive | –
COc1ccc(-c2nnc(SCC(=O)c3cccs3)o2)c(OC)c1 | inactive | –
O=C(Nc1ccc2c(c1)OCCO2)C1CCCN(c2ncccn2)C1 (stereo not drawn) | inactive | –
COc1ccc(CCNC(=O)c2ccco2)cc1 | inactive | –
CCC1=C(OC(=O)N(CC)CC)N2C(=O)OC(=NCCc3c[nH]c4ccccc34)[C@]2(C)[C@H]2C1=CC[C@H]1C(=O)N(CC)C(=O)[C@H]12 | inactive | –
CC1CCCCC1NC(=O)CCS(=O)(=O)c1cccc2nonc12 (stereo not drawn) | inactive | –
CN(C)CCCn1c2ccccc2c2cnccc21 | – | 7.17% [at 11.4 µM]
CCCn1c(=O)c2[nH]c(C3CCCC3)nc2n(CCC)c1=O | inactive | –
c1ccc(CSc2nnc(-c3ccco3)c(-c3ccco3)n2)cc1 | 10 µM (active) | –
CCOc1ccccc1C1C(C(=O)OC)=CN(C)C=C1C(=O)OC | 25.1 µM (active) | –
